# Reference: PubChem BioAssay (NCI)
# This is part of a sample that, as a whole, favours compounds with a hit. Of some 83,000 tested, about 20% had one in any assay.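 Single-dose data. Exposure time 48 hours. Values below 10 considered active.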 Active and inactive are the calls of the source.
# Key:
# Test in all cases: NCI-60 one-dose screen, 48 h (100 = growth as untreated, 0 = no growth, -100 = all killed)
# Settings in all cases: 10 µM unless noted
# SK-MEL-2 melanoma = system: SK-MEL-2 melanoma
# EKVX NSCLC = system: EKVX NSCLC
# SN12C renal = system: SN12C renal
# TK-10 renal = system: TK-10 renal
# CAKI-1 renal = system: CAKI-1 renal
# A498 renal = system: A498 renal
# CCRF-CEM leukemia = system: CCRF-CEM leukemia
# MOLT-4 leukemia = system: MOLT-4 leukemia
# ACHN renal = system: ACHN renal
# UO-31 renal = system: UO-31 renal
SMILES,growth (SK-MEL-2 melanoma),growth (EKVX NSCLC),growth (SN12C renal),growth (TK-10 renal),growth (CAKI-1 renal),growth (A498 renal),growth (CCRF-CEM leukemia),growth (MOLT-4 leukemia),growth (ACHN renal),growth (UO-31 renal)
COc1ccc2cc(-c3ccc(NC(C)=O)c(=O)o3)ccc2c1,98.6% (inactive),106% (inactive),102% (inactive),97.4% (inactive),89.7% (inactive),85% (inactive),93.1% (inactive),90.9% (inactive),–,–
O=C(OCc1ccc2cccc(O)c2n1)N1CCN(C(=O)c2cc3cc(F)ccc3[nH]2)CC1,-59.7% (active),-87.8% (active),-90.8% (active),-97.1% (active),-97.8% (active),17.5% (inactive),3.76% (active),-16.9% (active),-99.8% (active),–
CCCCC(=O)c1ccco1,98.6% (inactive),98.7% (inactive),87.9% (inactive),96% (inactive),90.2% (inactive),74.6% (inactive),92.3% (inactive),102% (inactive),96.7% (inactive),–
C=C(C)[C@@H]1CC[C@]2(C(=O)N3CCN(C)CC3)CC[C@]3(C)[C@H](CC[C@@H]4[C@@]5(C)CC(=C/c6ccncc6)/C(=N/O)C(C)(C)[C@@H]5CC[C@]43C)[C@@H]12,83.8% (inactive),84.6% (inactive),74.7% (inactive),85.2% (inactive),63.8% (inactive),96.8% (inactive),57.9% (inactive),33.9% (inactive),75.9% (inactive),–
O=C1/C(=C\c2cn(-c3ccccc3)nc2-c2ccc(-c3cccs3)cc2)CCc2ccccc21,70.4% (inactive),68.5% (inactive),66.8% (inactive),101% (inactive),41.2% (inactive),10.3% (inactive),48% (inactive),49.1% (inactive),79.5% (inactive),–
Cc1ccccc1Cn1cnc2ccc(-c3cc(NC(=O)c4ccc(NC5CCN(C)CC5)cc4)n[nH]3)cc21,98.3% (inactive),91.9% (inactive),29.7% (inactive),105% (inactive),68.6% (inactive),47.8% (inactive),72% (inactive),43% (inactive),107% (inactive),–
O=C1COCCN1c1ccc(Nc2nc(Cl)nc(OCc3cn(Cc4ccccc4)nn3)n2)cc1,85.6% (inactive),99.5% (inactive),94.2% (inactive),98.6% (inactive),84.4% (inactive),92.2% (inactive),60% (inactive),62% (inactive),101% (inactive),–
CCN1C(=O)N(CC)C2C1NN=c1s/c(=C\c3cccc([N+](=O)[O-])c3)c(=O)n12 (stereo not given),43.4% (inactive),50.5% (inactive),25.5% (inactive),69.6% (inactive),25.7% (inactive),13% (inactive),10.8% (inactive),15.6% (inactive),32.9% (inactive),–
NC(=O)c1c(NC(=O)c2ccccc2)sc2c1CCC(=O)C2,12.7% (inactive),19.2% (inactive),12.2% (inactive),54.9% (inactive),-8.25% (active),92.3% (inactive),5.12% (active),–,7.58% (active),–
O=C1c2ccc3c4ccc5c6c(ccc(c7ccc(c2c37)C(=O)N1CCC[P+](c1ccccc1)(c1ccccc1)c1ccccc1)c64)C(=O)N(CCC[P+](c1ccccc1)(c1ccccc1)c1ccccc1)C5=O,98.7% (inactive),45.6% (inactive),70.5% (inactive),141% (inactive),0.659% (active),78.1% (inactive),45.9% (inactive),46.1% (inactive),104% (inactive),–
O=C1N(Cc2ccccc2Cl)c2ccccc2C12NN=C(c1cccc(Cl)c1)S2 (stereo not given),-23.1% (active),-31% (active),-19.8% (active),-3.68% (active),-30.7% (active),-85.9% (active),1.03% (active),-18% (active),-47.1% (active),–
CN1C(=O)N(C)C2Nn3c(s/c(=C\c4ccc(C(F)(F)F)cc4)c3=O)=NC21 (stereo not given),115% (inactive),100% (inactive),100% (inactive),106% (inactive),82.7% (inactive),109% (inactive),101% (inactive),106% (inactive),105% (inactive),–
COC(=O)c1cc(-c2ccc(OC)cc2)[nH]c1N/N=C/c1c(Cl)cccc1Cl,52.9% (inactive),–,26% (inactive),47.8% (inactive),-5.7% (active),-2.53% (active),12.2% (inactive),12.4% (inactive),39.3% (inactive),27.9% (inactive)
